Experimental data taken from PubChem BioAssay (Tox21).
Results filed as inconclusive are left out. Active and inactive are the calls of the source. Unless noted, the call rests on the fitted dose curve.

Tests used:
[1] = Nuclear factor erythroid 2-related factor 2/antioxidant responsive element (Nrf2/ARE) small molecule agonists: qHTS cell viability counter screen in human keratinocytes (AID 1919968; active means well fitted curve in the direction sought with a large enough effect in the repeat runs; an effect the other way counts as inactive or inconclusive; further: nearly all actives have a fitted effect of over 55% in size)
In short: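 Seed 1,500 KeratinoSens cells per well, then incubate 5 h at 37 C/5% CO2. Add compounds in DMSO and incubate 23 h. Add CellTiter-Fluor, wait 1 h and read fluorescence.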

[2] = Nuclear factor erythroid 2-related factor 2/antioxidant responsive element (Nrf2/ARE) small molecule agonists: luciferase reporter gene qHTS assay in human keratinocytes (AID 1919969); further: nearly all actives have a fitted effect of over 35% in size
[3] = target: Gonadotropin-releasing hormone receptor (Homo sapiens) (UniProt P30968); test: Human gonadotropin-releasing hormone receptor (GnRHR) small molecule agonists, calcium flux assay in GnRHR-HEK293 cells (AID 1920063); further: nearly all actives have a fitted effect of over 35% in size
Chain of Gonadotropin-releasing hormone receptor (Homo sapiens) (P30968 whole entry, looked up): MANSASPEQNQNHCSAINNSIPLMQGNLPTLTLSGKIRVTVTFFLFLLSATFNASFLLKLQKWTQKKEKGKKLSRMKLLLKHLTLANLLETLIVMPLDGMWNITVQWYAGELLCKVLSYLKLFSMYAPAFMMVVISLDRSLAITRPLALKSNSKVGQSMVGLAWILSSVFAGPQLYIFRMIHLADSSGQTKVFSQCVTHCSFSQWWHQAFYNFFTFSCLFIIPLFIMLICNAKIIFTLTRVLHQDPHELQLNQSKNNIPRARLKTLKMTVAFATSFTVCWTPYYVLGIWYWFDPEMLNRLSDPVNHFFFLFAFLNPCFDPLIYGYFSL
In short: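 Cells: HEK293 stably expressing human GnRHR. Steps: overnight (18 h) culture, 1 h calcium dye loading at 37 C, compound addition, kinetic fluorescence read at 480/540 nm. Each compound tested at 15 concentrations in triplicate.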

[4] = target: KiSS-1 receptor (Homo sapiens) (UniProt Q969F8); test: Human kisspeptin (KISS1R) small molecule agonists, calcium flux assay in KISS1R-HEK293 cells (AID 1920064; active means well fitted curve in the direction sought with a large enough effect in the repeat runs; an effect the other way counts as inactive or inconclusive)
Chain of KiSS-1 receptor (Homo sapiens) (Q969F8 whole entry, looked up): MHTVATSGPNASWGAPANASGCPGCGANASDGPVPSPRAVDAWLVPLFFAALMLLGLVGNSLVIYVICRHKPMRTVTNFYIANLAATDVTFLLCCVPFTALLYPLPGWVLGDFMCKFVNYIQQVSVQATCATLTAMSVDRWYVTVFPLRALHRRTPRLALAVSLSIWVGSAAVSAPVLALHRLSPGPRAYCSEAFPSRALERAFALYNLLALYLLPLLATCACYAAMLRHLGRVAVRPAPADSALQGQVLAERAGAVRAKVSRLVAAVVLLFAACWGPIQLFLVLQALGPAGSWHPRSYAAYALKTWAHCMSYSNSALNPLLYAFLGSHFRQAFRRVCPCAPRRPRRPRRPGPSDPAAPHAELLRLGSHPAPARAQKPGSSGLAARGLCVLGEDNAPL
In short: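 Cells plated and incubated 18 h; dye added, 1 h at 37 C; compounds in DMSO pinned in; signal read at 480/540 nm every second for 3 min. Each compound tested at 15 concentrations in triplicate.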

[5] = p53 small molecule agonists, cell-based qHTS assay with human liver microsomes (AID 1963577);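 further: p53 response element beta-lactamase reporter cells with liver microsomes plus NADPH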
In short: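 Metabolically competent format: test substances, human liver microsomes and NADPH (both 0.5 mg/mL final) incubated with p53RE-bla cells 16 h at 37 C. Beta-lactamase reporter signal then quantified by fluorescence.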

[6] = p53 small molecule agonists, cell-based qHTS assay with human liver microsomes: qHTS cell viability counter screen (AID 1963579); further: nearly all actives have a fitted effect of over 45% in size
In short: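 Tox21 library compounds, delivered from DMSO stocks, were tested on p53RE-bla cells together with 0.5 mg/mL human liver microsomes and 0.5 mg/mL NADPH (final) over 16 h at 37 C; CellTiter-Glo luminescence served as the cytotoxicity measure.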

[7] = p53 small molecule agonists, cell-based qHTS assay: qHTS cell viability counter screen (AID 1963581); further: nearly all actives have a fitted effect of over 45% in size
In short: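 Cells: HCT-116 with p53 response element-driven beta-lactamase. Treatment: 16 h, 37 C, compounds in DMSO. Read: CellTiter-Glo luminescence after 30 min RT.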

[8] = p53 small molecule agonists, cell-based qHTS assay (AID 1963582; active means well fitted activation curve with a large enough effect in the signal ratio in the repeat runs, not every such curve was filed as active; the % refers to the signal ratio)
In short: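 Quantitative HTS in p53RE-bla cells: after a 5 h settling period, compounds delivered in DMSO were left on cells for 16 h at 37 C, and reporter induction was measured as fluorescence following 2 h substrate loading.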

[9] = target: 5-hydroxytryptamine receptor 2A (Homo sapiens) (UniProt P28223); test: 5-hydroxytryptamine receptor 2A (HTR2A) small molecule antagonists, cell-based qHTS assay (AID 1963586); further: nearly all actives have a fitted effect of over 45% in size
Chain of 5-hydroxytryptamine receptor 2A (Homo sapiens) (P28223 whole entry, looked up): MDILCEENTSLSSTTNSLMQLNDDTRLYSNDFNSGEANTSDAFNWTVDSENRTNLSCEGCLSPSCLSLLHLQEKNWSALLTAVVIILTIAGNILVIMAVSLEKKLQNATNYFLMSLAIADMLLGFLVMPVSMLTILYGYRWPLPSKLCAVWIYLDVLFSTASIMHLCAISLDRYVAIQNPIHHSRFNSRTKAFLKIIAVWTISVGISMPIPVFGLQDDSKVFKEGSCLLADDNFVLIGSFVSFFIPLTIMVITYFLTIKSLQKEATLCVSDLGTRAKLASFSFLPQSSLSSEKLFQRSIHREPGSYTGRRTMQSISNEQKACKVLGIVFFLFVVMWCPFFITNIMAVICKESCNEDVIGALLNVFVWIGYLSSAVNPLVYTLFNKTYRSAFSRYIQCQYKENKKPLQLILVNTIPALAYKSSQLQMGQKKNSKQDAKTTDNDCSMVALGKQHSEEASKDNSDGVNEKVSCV
In short: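 Antagonist-mode intracellular calcium assay: DOI (4 nM) added after 5 min compound pre-incubation at room temperature to dye-loaded HTR2A-CHO cells. Fluorescence followed for 3 min, sampled every second.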

[10] = target: 5-hydroxytryptamine receptor 2A (Homo sapiens) (UniProt P28223); test: 5-hydroxytryptamine receptor 2A (HTR2A) small molecule agonists, cell-based qHTS assay (AID 1963587); further: nearly all actives have a fitted effect of over 30% in size
In short: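 Kinetic calcium-flux fluorescence (2 min, 1 sec intervals) after compound addition in agonist mode. HTR2A-CHO cells were cultured 18 h, then dye-loaded 1 h at 37 C.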

[11] = target: Muscarinic acetylcholine receptor M1 (Homo sapiens) (UniProt P11229); test: Cholinergic receptor muscarinic 1 (CHRM1) small molecule antagonists, cell-based qHTS assay (AID 1963588); further: nearly all actives have a fitted effect of over 40% in size
Chain of Muscarinic acetylcholine receptor M1 (Homo sapiens) (P11229 whole entry, looked up): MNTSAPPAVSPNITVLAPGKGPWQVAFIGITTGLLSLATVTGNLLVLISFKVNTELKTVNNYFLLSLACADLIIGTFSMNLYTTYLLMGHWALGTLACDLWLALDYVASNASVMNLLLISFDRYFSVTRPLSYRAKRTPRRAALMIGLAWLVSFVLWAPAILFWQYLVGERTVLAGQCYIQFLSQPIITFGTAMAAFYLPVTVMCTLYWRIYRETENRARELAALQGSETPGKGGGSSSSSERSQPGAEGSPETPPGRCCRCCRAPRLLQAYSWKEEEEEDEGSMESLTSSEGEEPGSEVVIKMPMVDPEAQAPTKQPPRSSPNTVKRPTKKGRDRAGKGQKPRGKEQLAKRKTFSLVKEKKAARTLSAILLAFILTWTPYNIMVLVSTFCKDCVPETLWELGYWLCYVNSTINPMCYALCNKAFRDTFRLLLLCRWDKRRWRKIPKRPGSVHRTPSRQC
In short: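 CHRM1-CHO calcium-flux assay, antagonist mode. Cells were seeded 18 h, dye-loaded 1 h at 37 C and given compound for 5 min at RT, then acetylcholine was added at 50nM. FDSS fluorescence was read 3 min; 15 concentrations, three runs.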

[12] = target: Muscarinic acetylcholine receptor M1 (Homo sapiens) (UniProt P11229); test: Cholinergic receptor muscarinic 1 (CHRM1) small molecule agonists, cell-based qHTS assay (AID 1963589); further: nearly all actives have a fitted effect of over 35% in size
In short: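 Agonist-mode qHTS in CHO cells stably carrying human muscarinic M1. Intracellular calcium is tracked by fluorescence every second after compound transfer; each compound runs at 15 concentrations in three independent runs.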

[13] = cAMP Responsive Elements (CRE) small molecule agonists, cell-based qHTS assay (AID 1963590)
In short: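 Agonist mode qHTS in CRE-bla HEK 293T cells: compounds dosed from DMSO for 3 h at 37 C/5% CO2, followed by LiveBLAzer B/G FRET substrate for 2 h at room temperature.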

[14] = cAMP Responsive Elements (CRE) small molecule antagonists, cell-based qHTS assay (AID 1963591; active means well fitted inhibition curve with a large enough effect in the signal ratio in the repeat runs, not every such curve was filed as active; the % refers to the signal ratio)
In short: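 Antagonist mode: test compounds are co-incubated with the adenylyl cyclase activator NKH477 (0.25 uM final) on CRE-bla HEK293T cells for 3 h at 37 °C, followed by LiveBLAzer substrate loading.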

[15] = target: Beta-2 adrenergic receptor (Homo sapiens) (UniProt P07550); test: Adrenergic beta2 receptor (ADRB2) small molecule antagonists, cell-based qHTS assay (AID 1963592); further: series mostly up to about 92 µM; nearly all actives have a fitted effect of over 50% in size
Chain of Beta-2 adrenergic receptor (Homo sapiens) (P07550 whole entry, looked up): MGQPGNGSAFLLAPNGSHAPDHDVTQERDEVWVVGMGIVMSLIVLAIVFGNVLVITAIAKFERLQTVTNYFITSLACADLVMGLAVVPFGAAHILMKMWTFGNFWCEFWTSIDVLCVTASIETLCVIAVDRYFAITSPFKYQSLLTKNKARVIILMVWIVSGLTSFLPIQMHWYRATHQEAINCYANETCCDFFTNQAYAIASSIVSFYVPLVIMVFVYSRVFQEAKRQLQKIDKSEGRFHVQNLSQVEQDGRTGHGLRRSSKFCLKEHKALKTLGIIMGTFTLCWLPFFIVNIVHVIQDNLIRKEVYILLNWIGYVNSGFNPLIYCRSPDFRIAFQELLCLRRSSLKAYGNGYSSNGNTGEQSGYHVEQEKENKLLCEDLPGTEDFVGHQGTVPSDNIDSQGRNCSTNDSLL
In short: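 Cells (CHO, stable ADRB2 overexpression) incubated 18-20hr at 37C; compounds added from DMSO; agonist mix (1nM isoproterenol, 100uM IBMX, 25uM Ro-20-1724) added; 0.5hr RT; d2-cAMP and anti-cAMP-cryptate added; 1hr RT; 665/615 nm read.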

[16] = target: Beta-2 adrenergic receptor (Homo sapiens) (UniProt P07550); test: Adrenergic beta2 receptor (ADRB2) small molecule agonists, cell-based qHTS assay (AID 1963593);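 further: CHO cells stably overexpressing human ADRB2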
In short: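 CHO cells stably over-expressing ADRB2 were plated overnight at 37C, then dosed with compounds plus a stimulation mix containing 100uM IBMX and 25uM Ro-20-1724 for 0.5hr at room temperature. cAMP was measured by HTRF competition, 1hr.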

[17] = target: D(2) dopamine receptor (Homo sapiens) (UniProt P14416); test: Dopamine D2 receptor (DRD2) small molecule agonists, cell-based qHTS assay (AID 1963594); further: nearly all actives have a fitted effect of over 35% in size
Chain of D(2) dopamine receptor (Homo sapiens) (P14416 whole entry, looked up): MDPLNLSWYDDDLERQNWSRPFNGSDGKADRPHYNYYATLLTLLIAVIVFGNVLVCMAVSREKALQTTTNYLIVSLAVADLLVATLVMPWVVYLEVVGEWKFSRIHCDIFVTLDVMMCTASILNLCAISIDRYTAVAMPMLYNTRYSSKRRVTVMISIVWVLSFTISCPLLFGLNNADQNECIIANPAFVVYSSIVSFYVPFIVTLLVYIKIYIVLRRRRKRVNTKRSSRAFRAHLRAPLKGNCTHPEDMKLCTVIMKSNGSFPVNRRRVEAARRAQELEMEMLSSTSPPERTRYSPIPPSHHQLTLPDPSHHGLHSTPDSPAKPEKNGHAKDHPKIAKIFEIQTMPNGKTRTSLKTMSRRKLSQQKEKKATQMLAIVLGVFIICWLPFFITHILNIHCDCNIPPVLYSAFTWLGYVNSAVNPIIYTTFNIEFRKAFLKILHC
In short: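 cAMP accumulation in DRD2-HEK293 cells measured by HTRF after 1 h detection; compounds added 10 min before NKH477 (200nM […]) forskolin-analogue stimulation, 30 min at room temperature, with Ro20-1724 present at 0.1 mM final.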

[18] = target: D(2) dopamine receptor (Homo sapiens) (UniProt P14416); test: Dopamine D2 receptor (DRD2) small molecule antagonists, cell-based qHTS assay (AID 1963595; active means well fitted inhibition curve with a large enough effect in the signal ratio in the repeat runs, with a control signal flat; the % refers to the signal ratio)
In short: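 DRD2-HEK293; 0.1 mM Ro20-1724; cpd 10 min RT; NKH477 200 nM + quinpirole 12 nM, 30 min RT; HTRF cAMP (cAMP-d2/anti-cAMP cryptate), 665/620 nm ratio after 1 h.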

[19] = p53 small molecule agonists, cell-based qHTS assay with rat liver microsomes: qHTS cell viability counter screen (AID 1963580); further: nearly all actives have a fitted effect of over 45% in size
In short: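 Intracellular ATP, by CellTiter-Glo luminescence, defines viability. HCT-116 p53RE-bla cells, 4,000 per well, were compound-treated in the presence of rat liver microsomes and NADPH for 16 h at 37 C.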

Measured: Potency

C[N+](C)(CCOc1ccccc1)Cc1cccs1
not listed: [19]
inactive: all other assays above

C=CC(=O)O[C@H]1C[C@@H]2CC[C@@]1(C)C2(C)C
not listed: [5]
inactive: all other assays above

CC(=O)Oc1cccc(O)c1
not listed: [16]
inactive: all other assays above

c1ccc(CSCc2ccccc2)cc1
not listed: [7] | [15]
inactive: all other assays above

CCC(C)C(=O)OCCc1ccccc1 (stereo unspecified)
not listed: [11]
inactive: all other assays above

O=C1CC(c2ccc(Cl)cc2)CC(=O)N1
not listed: [6] | [8] | [12]
inactive: all other assays above

CCCCCCCN
not listed: [11] | [12] | [16]
inactive: all other assays above
